PfHsp90 set2: reduces growth (ATP signal) of yeast expressing P. falciparum Hsp90; inhibition, % at 9.4 µM; 310,000 compounds, 0.32% hits; S. cerevisiae expressing PfHsp90, BacTiter-Glo ATP, 48 h; yeast lacking PDR1 and PDR3 efflux regulators; AID 504621;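 active means every replicate shows inhibition above about 80%, whatever the replicate mean, limit read from the data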
TIM10 inh: TIM10 yeast growth inhibition; S. cerevisiae TIM10 strain growth, BacTiter-Glo luminescence, 24 h; inhibition, % at 10 µM; 330,000 compounds, 1.4% hits; AID 463195;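 active means inhibition of 40% or more at the single tested concentration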;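 further: wild-type TIM10 isogenic control strain grown at permissive 25 °C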
tim23-1 inh: inhibits growth of tim23-1 mutant yeast | S. cerevisiae tim23-1 growth, BacTiter-Glo luminescence, 24 h | inhibition, % at 20 µM | 330,000 compounds, 1.3% hits | AID 463212;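 active means growth inhibition of the mutant yeast at or above 50%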;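 further: temperature-sensitive mutant grown at 25 °C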
SKKanGAS inh: blocks kanamycin growth of S. pyogenes SKKanGAS strain; BacTiter-Glo, 6 h; inhibition, % at 7.5 µM; 300,000 compounds, 1.3% hits;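 active means mean replicate score, as percent of positive control median, at least 50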;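 further: strain carries kanamycin resistance gene driven by streptokinase promoter and grows in 40 µg/ml kanamycin; loss of luminescence reflects streptokinase promoter inhibition or plain growth inhibition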
tim10-1 inh: growth inhibitors of tim10-1 mutant yeast; S. cerevisiae tim10-1 ts strain growth, BacTiter-Glo, 24 h; inhibition, % at 20 µM; 330,000 compounds, 2.2% hits;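 active means inhibition of at least 40%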;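 further: mutant grown at 25 °C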
tim10-1 confirm: confirmation of tim10-1 mutant yeast growth inhibitors | shares compounds with tim10-1 inh | S. cerevisiae tim10-1 ts strain growth, BacTiter-Glo, 24 h | inhibition, % at 20 µM | 7,400 compounds, 56% hits;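 active means inhibition of yeast growth at or above a set limit in either of two repeat tests at 20 µM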;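 further: tim10-1 mutant grown at permissive 25 °C to find synthetic lethal compounds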
Of the large screens only hits and unclear results are named; the others gave an inactive call (follow-up assays come after a bar, where shown). This is a sample that favours compounds with a hit; in the whole collection about 4.4% have one here.

Cc1cc(-c2ccc(C)c(S(=O)(=O)NCCc3ccco3)c2)on1	none
Cc1noc(N)c1C1(O)C(=O)Nc2c(Cl)cc(Cl)cc21 (centres undefined)	none (no result: PfHsp90 set2)
C[C@@H]1CC=C[C@H]2[C@H]1C(=O)N(Cc1ccccc1)[C@H]2c1ccoc1	tim10-1 inh 50 (no result: PfHsp90 set2) | tim10-1 confirm 34
CN(CC(=O)Nc1ccc(F)c(F)c1F)C(=O)CCN1C(=O)C2CCCCC2C1=O (centres undefined)	none (no result: SKKanGAS inh)
CC(=O)Nc1ccc(C=NNC(=O)CCCC(=O)NN=Cc2ccc(NC(C)=O)cc2)cc1	none (no result: TIM10 inh, tim23-1 inh, SKKanGAS inh, tim10-1 inh)
O=C(CCl)Nc1c(C(=O)Nc2ccc3c(c2)OCCO3)oc2ccccc12	tim10-1 inh 41.8 | tim10-1 confirm inactive
O=C(NCC(c1ccco1)N1CCN(c2ccccc2)CC1)OCc1ccccc1 (centres undefined)	tim10-1 inh 41 | tim10-1 confirm inactive
CSc1ccc(/C=N/NC(=O)CNc2ccc3ccccc3c2)cc1	tim10-1 inh 45.9 | tim10-1 confirm 43.5
C/C(=N\Nc1nc(N2CCCCCC2)nc(N2CCCCCC2)n1)c1ccccc1	SKKanGAS inh 58.9, tim10-1 inh 40.1 | tim10-1 confirm inactive
c1ccc(-c2nc(N3CCOCC3)c3ccccc3n2)nc1	none
c1ccc(-c2cc3n(c2)CCc2ccccc2-3)cc1	tim10-1 inh 42 | tim10-1 confirm inactive
COc1ccc(C(=O)N/C(=C\c2ccccc2)C(=O)NCc2cccnc2)cc1	none
CCOC(=O)/C=C/C(=O)Nc1ccc(S(=O)(=O)N2CCCCCC2)cc1	tim10-1 inh 44 (no result: PfHsp90 set2) | tim10-1 confirm 34
CN(C)S(=O)(=O)c1ccc(NC(=O)COc2cccc3c2OC(C)(C)C3)cc1	none (no result: SKKanGAS inh)
CC(C)N1CCSC1=S	none (no result: TIM10 inh, tim23-1 inh, SKKanGAS inh, tim10-1 inh)
CC(C(=O)Nc1ccc2c(c1)OCO2)n1cnc2c1c(=O)n(C)c(=O)n2C (centres undefined)	none (no result: SKKanGAS inh)
O=C(Nc1cccc(S(=O)(=O)N2CCOCC2)c1)C1COc2ccccc2O1 (centres undefined)	none (no result: SKKanGAS inh)
CN1c2ccccc2-c2nc3ccccc3n2C1c1ccncc1 (centres undefined)	none
COc1ccc(NC(=S)NNC(=O)C2CC2c2ccc(C)cc2)cc1 (centres undefined)	none
O=[N+]([O-])c1ccc(N2CCc3ccccc3C2)cc1	tim10-1 inh 55 | tim10-1 confirm 43
Cc1ccccc1NC(=O)c1cccc(C(=O)Nc2ccccc2C)n1	none
COc1ccc(S(=O)(=O)N2CCOCC2)cc1NC(=O)c1cc2ccccc2o1	none (no result: PfHsp90 set2, SKKanGAS inh)
CNc1ccc(Br)cc(C(=O)/C=C/c2cccc(OC)c2OC)c1=O	tim10-1 inh 41.7 | tim10-1 confirm 33.6
CCCc1cc(C(=O)Nc2cccc([N+](=O)[O-])c2)cs1	tim10-1 inh 41.3 | tim10-1 confirm 30.9
CCCNS(=O)(=O)c1ccc(OCC(=O)NCC2CCCO2)cc1 (centres undefined)	none
Cn1nc(-c2ccccc2)cc1NC(=O)Nc1ccc(C(C)(C)C)cc1	tim10-1 inh 41 | tim10-1 confirm 39
CC1CCc2nc(NC(=O)c3ccco3)sc2C1 (centres undefined)	tim10-1 inh 45 | tim10-1 confirm 31
COc1cc(CNCc2ccccn2)ccc1OCc1c(Cl)cccc1Cl	none
O=C(NC(NNc1ccc([N+](=O)[O-])cc1)(C(F)(F)F)C(F)(F)F)c1ccc(F)cc1	none
O=C(c1cc2ccccc2o1)N1CCN(S(=O)(=O)c2cccs2)CC1	none
CCN(CC)C(=O)c1[nH]cnc1C(=O)NCc1ccccc1	none (no result: SKKanGAS inh)
O=C(Nc1cccc(C(=O)N2CCCCC2)c1)C1CCCCC1	none (no result: TIM10 inh, tim23-1 inh, SKKanGAS inh, tim10-1 inh)
Cc1nn(-c2ccccc2)c(Cl)c1C(=O)N1CCN(c2ncnc3c2cnn3-c2ccccc2)CC1	tim10-1 inh 41 | tim10-1 confirm 32
CCOC(=O)N1CCN(c2nc(N(c3ccccc3)c3ccccc3)nc(-n3ccnc3)n2)CC1	none (no result: PfHsp90 set2)
CCC1C(=O)C[C@H]2CCN3C(=O)CCCC1C23 (some centres undefined)	none (no result: SKKanGAS inh)
CCOC(=O)c1cc2c(c(-c3ccccc3)n1)[C@@H](CCO)N(S(=O)(=O)C(C)(C)C)C2	none (no result: TIM10 inh, tim23-1 inh, SKKanGAS inh, tim10-1 inh)
COC(=O)C1=C(C)NC(C)=C(C(=O)O[C@@H]2CCCN(Cc3ccccc3)C2)[C@@H]1c1cccc([N+](=O)[O-])c1	tim10-1 inh 44.7 | tim10-1 confirm inactive
COc1cc(/C=C/c2ccc3cccc(O)c3n2)c(Br)cc1O	SKKanGAS inh 94.4, tim10-1 inh 46.6 | tim10-1 confirm 46.0
Cc1cnc(NC(=O)c2sc3ccccc3c2Cl)s1	none
COc1ccc(CNC(=O)C2CCC(=O)N(CCCN3CCCC3=O)C2)c(OC)c1 (centres undefined)	none
CSc1nc2nccc(/C=C\c3ccccc3)n2n1	tim10-1 inh 53 | tim10-1 confirm 38
CC1=NN(c2nc(-c3ccc(Cl)cc3)cs2)C(=O)C1	tim10-1 inh 63 | tim10-1 confirm 29
COc1ccc(C=NNC(=O)c2cc(C)oc2C)cc1O	none (no result: SKKanGAS inh)
Cc1ccc(O)c(C2=Nc3ccccc3N=C(c3cccc([N+](=O)[O-])c3)C2)c1	tim10-1 inh 40 | tim10-1 confirm inactive
COc1ccccc1-c1ccc(/C=C2/C=C(CC(C)C)OC2=O)o1	tim10-1 inh 42 | tim10-1 confirm 36
c1ccc(CN2CCN(c3nc(-c4ccccc4)nc(-n4ccnc4)n3)CC2)cc1	none
CC(C)(C)N(Cc1ccccc1)C(=O)c1ccc(Cl)cc1[N+](=O)[O-]	tim10-1 inh 43.3 | tim10-1 confirm 28.6
Cc1c(C(=O)N2CCN(Cc3ccc4c(c3)OCO4)CC2)sc2ncnc(N3CCN(c4ccccc4)CC3)c12	tim10-1 inh 47.9 | tim10-1 confirm inactive
O=C(COc1ccccc1-c1ccccc1)N/N=C/c1cccc2ccccc12	none
COc1ccc(-c2cc(C(=O)OCC(=O)N(C)C)c3ccccc3n2)cc1	none
C/C=C(/C(=C/C)c1ccc(O)cc1)c1ccc(O)cc1	tim10-1 inh 44.2 | tim10-1 confirm 43.1
O=C(c1ccco1)N1N=C(c2cccs2)CC1c1ccco1 (centres undefined)	tim10-1 inh 41 | tim10-1 confirm inactive
Cc1cc(C)cc(NC(=O)c2cc(S(=O)(=O)NCc3ccco3)ccc2F)c1	tim10-1 inh 46.0 | tim10-1 confirm 40.1
Cc1cc(C)c(NC(=O)c2cccc3c2C(=O)N(C2CCCCC2)C3)c(C)c1	tim10-1 inh 49.3 | tim10-1 confirm inactive
Cc1ccc(C(=O)c2ccccc2C(=O)Nc2ccccc2)cc1	none
FC(F)(F)c1cnc(Sc2nc3nccc(-c4ccc(Cl)cc4)n3n2)c(Cl)c1	tim10-1 inh 41.4 | tim10-1 confirm inactive
CCOc1cc2c(cc1O)C(=NOC)CC1C2CCC2(C)C(O)CCC12 (centres undefined)	none (no result: TIM10 inh, tim23-1 inh, SKKanGAS inh, tim10-1 inh)
CCCCCCCCCCOC(=O)Cn1c(COc2ccccc2OC)[n+](C)c2ccccc21	SKKanGAS inh 75, tim10-1 inh 46 | tim10-1 confirm 65
CCC(=NCc1ccccc1)c1c(C(F)(F)F)[nH]n(-c2nc3ccccc3s2)c1=O	tim10-1 inh 45.7 | tim10-1 confirm 35.3
COc1ccccc1NS(=O)(=O)c1cccc(NC(=O)CCNC(=O)c2ccccc2OC)c1	none (no result: PfHsp90 set2, SKKanGAS inh)
CC(C)Cn1c(N)c(C(=O)COC(=O)c2ccc(Cl)cc2)c(=O)n(C)c1=O	none (no result: PfHsp90 set2)
O=C(CCNc1ccc(Cc2ccncc2)cc1)c1cccc([N+](=O)[O-])c1	tim10-1 inh 43.3 | tim10-1 confirm 34.2
CC(=O)c1ccc(NC(=O)CN(C)CC(=O)Nc2cccc(F)c2)cc1	none (no result: PfHsp90 set2)

Screening results from PubChem.
